# Screens deposited in PubChem by National Center for Advancing Translational Sciences (NCATS).
# SNCA expr inhib = SNCA gene expression inhibition | AID 1671194 | hit rate 0.17% among 140,000 | Potency, µM (titrated, usually from 57.2 µM), inactives show top-dose activity change, negative = inhibition, usual class: inhibitors | HEK-293 SNCA-luciferase knock-in, luminescence, 24 h;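 note: potency is the fitted concentration of half-maximal effect; plate controls were DMSO cells for no effect and cell-free wells for full effect; nearly all actives have a fitted effect of over 45% in size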
# KDM5B inh = blocks human KDM5B histone demethylase activity; Potency, µM (top dose mostly 57.7 µM), most hits filed as inhibitors; KDM5B demethylase, FDH-coupled NADH fluorescence (FDH is formaldehyde dehydrogenase); hit rate 2.6% among 220,000; Q9UGL1; note: potency is the fitted concentration of half-maximal effect; 0% is about no effect; nearly all actives have a fitted effect of over 70% in size
#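 Coupled FDH/NAD⁺ fluorescence readout. KDM5BΔAP 200 nM final; compound titration, 10 min RT preincubation; substrate mix 12.5 µM H3K4me3, 25 µM 2-OG, 50 µM Fe(II), 100 µM ascorbate, 0.25 mM NAD⁺, 0.25 U/mL FDH; ΔRFU over 30 min.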
# IP6K1 inh = IP6K1 kinase inhibition | Q92551 | IP6K1 kinase, ADP-Glo luminescence, 2 h; active compounds read low | activity change, % (series mostly up to about 58 µM) | hit rate 0.81% among 140,000; in the data active = activity change below about -25%; note: % is set by controls: 0 for no effect and ±100 for the full control effect
#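 ADP-Glo luminescence measures ADP made by human IP6K1 during a 2 h RT reaction with ATP/IP6 (mix at 1.3 mM/130 uM); top library doses 57.5 and 19.1 uM final.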
# HEK293 viab = reduces viability of HEK-293 SNCA reporter cells | Potency, µM (top dose mostly 57.1 µM), without a hit: at the top dose activity change, negative = cytotoxicity, usual class: cytotoxic | AID 1671193 | HEK-293-SNCA-luc viability, GF-AFC fluorescence, 24 h | hit rate 0.12% among 150,000;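 note: potency is the fitted concentration of half-maximal effect; 0% = DMSO-treated cells and -100% = medium-only wells without cells; nearly all actives have a fitted effect of over 30% in size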
#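 Cytotoxicity counterscreen: after 24 h compound treatment of genome-edited SNCA-luciferase HEK-293 cells, live-cell protease substrate GF-AFC read by fluorescence after 30 min; activity scaled between DMSO (0%) and medium-only (-100%), curves Hill-fitted.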
# Starred values were filed as active, the others as inactive; i = inactive; ? = inconclusive; . = no result shown; ! = a repeat was not active; [ ] = another dose, or the depositor's remark. In the library only some 3% were active in any assay of this set; here they are far more common. Unless noted, calls come from the whole dose curve; as a rule, active = well fitted curve in the direction sought with a large enough effect; inconclusive = small, poorly fitted or top-dose-only effect, or another doubt; inactive = no such curve, though single readings can be large; an effect the other way counts as inactive or inconclusive.
SMILES,SNCA expr inhib,KDM5B inh,IP6K1 inh,HEK293 viab
Cn1ccc2c(C(=O)NCc3cccnc3)nc(-c3cccc4cc[nH]c34)cc21,-31%[87.6 µM],35µM*,32,?
Cc1cc(C)c(CNC(=O)c2nc(-c3cccc(O)c3)cc3[nH]ccc23)c(=O)[nH]1,31%[87.6 µM],32µM*,-15,?
NC(=O)c1ccc(NC(=O)c2cc3n(n2)CC(c2ccc(Br)cc2)OC3)cc1 (stereo not given),-8%,25µM*,0,2%
CCc1cccc(-n2nnc(-c3nsc(NC(=O)c4cccc(F)c4)n3)c2C)c1,.,i,.,.
O=C(NC1CCN(Cc2cccc(-c3ccc(F)cc3F)c2)CC1)c1ccncc1,.,.,5,.
CN(Cc1cccc(N2CCN(S(=O)(=O)c3ccccc3C(F)(F)F)CC2)c1F)S(C)(=O)=O,.,.,6,.
Cc1cc(C(=O)N2C[C@@H](COCC3CC3)[C@H](c3ccccn3)C2)n[nH]1,-13%,i,2,0%
COc1ccc(C(=O)N2CCC3(CC(c4cccc(C(F)(F)F)c4)=NO3)C2)cc1 (stereo not given),-7%,i,0,-19%
COc1ccccc1-c1nnc([C@H]2CCN(Cc3ccccn3)C2)o1,2%[87.6 µM],?,-3,-10%[87.6 µM]
COc1ccc(-c2nc(N3CCOCC3)cc3c2CN(Cc2ccccc2)C3=O)cc1OC,26%,i,7,1%
CC(=O)N1C[C@@H]2CCCN3CCC[C@@H]([C@H]23)[C@H]1CCCC(=O)N(C)C,-2%,20µM*,1,0%
COc1ccc2nc(NS(=O)(=O)c3ccc(Cl)cc3)c(Nc3ccc4c(c3)OCO4)nc2c1,.,i,.,.
Cc1cc(C(=O)Nc2c(C(C)C)cccc2C(C)C)cs1,.,i,.,.
COc1ccc(-c2nc(C(=O)Nc3cccc(C(C)=O)c3)nn2-c2ccc(Cl)cc2)cc1,-7%,i,9,11%
CNc1nccnc1-c1ccccc1S(=O)(=O)NC(C)(C)C,-4%,28µM*,4,-1%
Cc1ccc2c(C(=O)N3CCCCCC3)cc(NC(=O)C3CC3)cc2n1,4%,28µM*,-2,-7%
Cc1ccc(-c2cccc(CN3CCCC3C(=O)NCc3ccc(F)cc3F)c2)cc1Cl (stereo not given),.,.,12,.
O=C(c1ccccc1C(F)(F)F)N1CCc2c(nc3cc[nH]n3c2=O)C1,-9%,25µM*,13,11%
COc1ccc(-c2ccnc(N[C@H]3CO[C@H]4[C@@H]3OC[C@@H]4NC(=O)N3CCOCC3)n2)cc1,-13%,?,-12,4%
C=CCOc1c(OC)ccc2c1CN(C1CC1)C(=O)CCN2CC(O)COc1ccc(OC)cc1 (stereo not given),.,.,10,.
O=C(NCCc1csc(-c2ccncc2)n1)C1CNCCO1 (stereo not given),-10%,28µM*,8,9%
Cc1ccccc1C(=O)N/N=C1\CC(=O)CC(C)(C)C1,.,i,.,.
O=C(NCc1cccc(Cl)c1)c1nc2sccn2c1-c1ccncc1,7%,.,5,-6%
Cc1ccc(-c2ccc3nnc(CNC(=O)CCC4CCCC4)n3n2)cc1,25%,28µM*,11,-4%
C[n+]1cc2c3c(ccc2c2ccc4cc5c(cc4c21)OCO5)OCO3,?,.,-19,13µM*!
SMILES,SNCA expr inhib,KDM5B inh,IP6K1 inh,HEK293 viab
COc1ccc2c(c1)OCC(CNC(=O)c1cnn3ccccc13)C2 (stereo not given),-3%,25µM*,10,-3%
Cc1cc(-c2cc3c(cn2)CN(Cc2ccccn2)CCN3)ccn1,22%[87.6 µM],?,-12,8%[87.6 µM]
C1CCC(c2nc(CCOCC3CCCC3)no2)NC1 (stereo not given),-10%,28µM*,2,-3%
Clc1cccc(Nc2cnc3ccc(N4CCOCC4)nn23)c1,61%[87.6 µM],32µM*,-19,14%[87.6 µM]
CCn1cc2c3c(cccc31)CN(C(=O)COc1ccc(F)cc1)CC2,-27%,?,26,-4%
COc1ccc(NC(=O)c2ccc3c(c2)NC(C)(CNc2ccccc2)CO3)cc1OC (stereo not given),?,35µM*,1,-22%[87.6 µM]
CCn1ncc(CN2CCCC23CCN(c2ccc(C(F)(F)F)cn2)CC3)c1C,17%,28µM*,1,-13%
COc1ccccc1-c1nc(-c2nnn3c2COC(c2ccc(C)cc2)C3)no1 (stereo not given),2%,13µM*,-6,-1%
O=C(c1nc(-c2cccc(C(F)(F)F)c2)c2ccccn12)N1CCOCC1,1%,28µM*,-13,5%
NC(=O)C1CCN(c2cc(-c3noc([C@@H]4CCCN4Cc4ccccc4F)n3)ccn2)CC1,-18%,?,9,-9%
COCCNC(=O)[C@@H]1Cc2cn(Cc3nccn3C)c3cccc(c23)[C@H](CC(C)C)N1,?,?,16,-19%[87.6 µM]
